Assay [1] in a line: Nuclear factor erythroid 2-related factor 2/antioxidant responsive element (Nrf2/ARE) small molecule agonists: qHTS cell viability counter screen in human keratinocytes (AID 1919968; active means well fitted curve in the direction sought with a large enough effect in the repeat runs; an effect the other way counts as inactive or inconclusive; further: nearly all actives have a fitted effect of over 55% in size; further: potency means the concentration at half of the fitted maximal effect). A digest of the protocol: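 KeratinoSens HaCaT cells, 1,500/well, preincubated 5 h, then exposed to compounds in DMSO for 23 h at 37 C/5% CO2. Viability read as CellTiter-Fluor fluorescence after 1 h, in the same wells as the ARE-luciferase read.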
For orientation: In qHTS, concentration-response curves come from the screen itself.

Assay [2] in a line: Nuclear factor erythroid 2-related factor 2/antioxidant responsive element (Nrf2/ARE) small molecule agonists: luciferase reporter gene qHTS assay in human keratinocytes (AID 1919969). Further: nearly all actives have a fitted effect of over 35% in size.
Assay [3] deals with Gonadotropin-releasing hormone receptor (Homo sapiens) (UniProt P30968). The assay is described as follows: Human gonadotropin-releasing hormone receptor (GnRHR) small molecule agonists, calcium flux assay in GnRHR-HEK293 cells (AID 1920063). Further: nearly all actives have a fitted effect of over 35% in size. A digest of the protocol: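 HEK293 cells stably expressing human GnRHR were dye-loaded for 1 h at 37 C. Compound was added in agonist mode and fluorescence (Ex/Em 480/540) recorded kinetically for 3 min. Fifteen concentrations, triplicates.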
Gonadotropin-releasing hormone receptor (Homo sapiens), sequence (P30968 whole entry, looked up): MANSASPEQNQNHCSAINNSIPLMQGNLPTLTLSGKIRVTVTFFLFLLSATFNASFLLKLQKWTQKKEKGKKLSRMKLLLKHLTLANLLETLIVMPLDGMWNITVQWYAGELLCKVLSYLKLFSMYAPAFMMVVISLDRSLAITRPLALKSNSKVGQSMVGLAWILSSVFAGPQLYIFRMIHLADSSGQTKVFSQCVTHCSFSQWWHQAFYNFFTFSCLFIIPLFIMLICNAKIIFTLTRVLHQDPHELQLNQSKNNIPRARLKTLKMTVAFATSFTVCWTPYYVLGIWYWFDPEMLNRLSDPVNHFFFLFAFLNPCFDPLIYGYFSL

For assay [4], the target named is KiSS-1 receptor (Homo sapiens) (UniProt Q969F8). The assay can be described thus: Human kisspeptin (KISS1R) small molecule agonists, calcium flux assay in KISS1R-HEK293 cells (AID 1920064; active means well fitted curve in the direction sought with a large enough effect in the repeat runs; an effect the other way counts as inactive or inconclusive). A digest of the protocol:
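HEK293 cells stably expressing human KISS1R were loaded with calcium dye for 1 h at 37 C, then given compound; fluorescence (Ex/Em 480/540) was read kinetically for 3 min. Fifteen concentrations, triplicate.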
(A change in cytosolic calcium serves as a functional read-out for many receptors and channels.)

The nature of assay [5]: G protein-coupled receptor (GPCR) small molecule agonists, calcium flux assay: HEK293 wild type cell line counter screen (AID 1920065). A digest of the protocol:
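Wild-type HEK293 cells plated 18 h, loaded with calcium dye 1 h at 37 C, then compounds added in agonist mode (ATP as positive control). Kinetic fluorescence Ex/Em 480/540 recorded 3 min at 1 sec intervals; 15 concentrations, triplicate.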

Assay [6] addresses 5-hydroxytryptamine receptor 2A (Homo sapiens) (UniProt P28223). The assay is described as follows: 5-hydroxytryptamine receptor 2A (HTR2A) small molecule antagonists, cell-based qHTS assay (AID 1963586). Further: nearly all actives have a fitted effect of over 45% in size. The method in brief: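 Antagonist-mode intracellular calcium assay: DOI (4 nM) added after 5 min compound pre-incubation at room temperature to dye-loaded HTR2A-CHO cells. Fluorescence followed for 3 min, sampled every second.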

Assay [7] has the same target. The assay can be described thus: 5-hydroxytryptamine receptor 2A (HTR2A) small molecule agonists, cell-based qHTS assay (AID 1963587). Further: nearly all actives have a fitted effect of over 30% in size. A digest of the protocol: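 Kinetic calcium-flux fluorescence (2 min, 1 sec intervals) after compound addition in agonist mode. HTR2A-CHO cells were cultured 18 h, then dye-loaded 1 h at 37 C.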
The target of assay [8] is Muscarinic acetylcholine receptor M1 (Homo sapiens) (UniProt P11229). The assay is described as follows: Cholinergic receptor muscarinic 1 (CHRM1) small molecule antagonists, cell-based qHTS assay (AID 1963588). Further: nearly all actives have a fitted effect of over 40% in size. A digest of the protocol: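 CHRM1-CHO calcium-flux assay, antagonist mode. Cells were seeded 18 h, dye-loaded 1 h at 37 C and given compound for 5 min at RT, then acetylcholine was added at 50nM. FDSS fluorescence was read 3 min; 15 concentrations, three runs.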
Muscarinic acetylcholine receptor M1 (Homo sapiens), sequence (P11229 whole entry, looked up): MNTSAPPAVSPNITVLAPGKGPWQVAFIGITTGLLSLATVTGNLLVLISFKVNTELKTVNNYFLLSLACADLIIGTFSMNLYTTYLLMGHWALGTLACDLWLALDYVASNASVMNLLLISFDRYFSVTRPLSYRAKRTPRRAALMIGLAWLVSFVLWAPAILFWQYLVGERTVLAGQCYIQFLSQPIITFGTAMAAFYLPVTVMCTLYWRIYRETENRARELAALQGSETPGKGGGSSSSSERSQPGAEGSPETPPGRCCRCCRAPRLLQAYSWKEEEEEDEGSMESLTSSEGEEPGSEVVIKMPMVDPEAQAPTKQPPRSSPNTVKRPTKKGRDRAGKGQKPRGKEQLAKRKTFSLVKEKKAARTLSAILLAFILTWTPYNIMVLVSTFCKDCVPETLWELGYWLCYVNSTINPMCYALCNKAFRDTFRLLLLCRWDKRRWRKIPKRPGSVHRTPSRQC

The target is the same in assay [9]. The assay can be described thus: Cholinergic receptor muscarinic 1 (CHRM1) small molecule agonists, cell-based qHTS assay (AID 1963589). Further: nearly all actives have a fitted effect of over 35% in size. A digest of the protocol:
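CHO cells stably expressing human CHRM1 were loaded with calcium dye for 1 h at 37 C, then compound was added in agonist mode. Intracellular calcium fluorescence was followed kinetically at 1 s intervals. Fifteen concentrations were tested in three independent runs.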

Assay [10] is described as follows: cAMP Responsive Elements (CRE) small molecule agonists, cell-based qHTS assay (AID 1963590). A digest of the protocol: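 CRE-bla HEK 293T cells, 2,000/well in DMEM with 10% dialyzed FBS and 25 mM HEPES, pre-incubated 18 h at 37 C, then exposed to compound 3 h at 37 C. Beta-lactamase reporter read with LiveBLAzer B/G FRET substrate after 2 h at room temperature.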

Assay [11] in a line: cAMP Responsive Elements (CRE) small molecule antagonists, cell-based qHTS assay (AID 1963591; active means well fitted inhibition curve with a large enough effect in the signal ratio in the repeat runs, not every such curve was filed as active; the % refers to the signal ratio). The method in brief: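 CRE-bla HEK293T cells plated 18 h, then given compound plus NKH477 at 0.25 uM final for 3 h at 37C. Beta-lactamase reporter read with LiveBLAzer B/G FRET substrate after 2 h at room temperature.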
Assay [12] addresses Beta-2 adrenergic receptor (Homo sapiens) (UniProt P07550). The assay is described as follows: Adrenergic beta2 receptor (ADRB2) small molecule antagonists, cell-based qHTS assay (AID 1963592). Further: series mostly up to about 92 µM; nearly all actives have a fitted effect of over 50% in size. A digest of the protocol: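 Cells (CHO, stable ADRB2 overexpression) incubated 18-20hr at 37C; compounds added from DMSO; agonist mix (1nM isoproterenol, 100uM IBMX, 25uM Ro-20-1724) added; 0.5hr RT; d2-cAMP and anti-cAMP-cryptate added; 1hr RT; 665/615 nm read.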

Assay [13] concerns the target D(2) dopamine receptor (Homo sapiens) (UniProt P14416). The assay can be described thus: Dopamine D2 receptor (DRD2) small molecule agonists, cell-based qHTS assay (AID 1963594). Further: nearly all actives have a fitted effect of over 35% in size. A digest of the protocol:
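cAMP accumulation in DRD2-HEK293 cells measured by HTRF after 1 h detection; compounds added 10 min before NKH477 (200nM […]) forskolin-analogue stimulation, 30 min at room temperature, with Ro20-1724 present at 0.1 mM final.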

Assay [14] shares this target. The assay is described as follows: Dopamine D2 receptor (DRD2) small molecule antagonists, cell-based qHTS assay (AID 1963595; active means well fitted inhibition curve with a large enough effect in the signal ratio in the repeat runs, with a control signal flat; the % refers to the signal ratio). The method in brief: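 HEK293 cells stably expressing DRD2, preincubated with 0.1 mM Ro20-1724 and compounds 10 min, were stimulated with 200 nM NKH477 plus 12 nM quinpirole for 30 min at room temperature; cAMP measured by HTRF (665/620 nm).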

Assay [15] can be described thus: p53 small molecule agonists, cell-based qHTS assay with human liver microsomes: qHTS cell viability counter screen (AID 1963579). Further: nearly all actives have a fitted effect of over 45% in size. The method in brief: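 p53RE-bla cells (4,000/well) were pre-incubated 5 h at 37 C, then given compounds in DMSO plus human liver microsomes (0.5 mg/mL final) and NADPH (0.5 mg/mL final) for 16 h at 37 C. Viability was read by CellTiter-Glo luminescence.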

Assay [16] can be described thus: p53 small molecule agonists, cell-based qHTS assay with rat liver microsomes: qHTS cell viability counter screen (AID 1963580). Further: nearly all actives have a fitted effect of over 45% in size. A digest of the protocol: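 Intracellular ATP, by CellTiter-Glo luminescence, defines viability. HCT-116 p53RE-bla cells, 4,000 per well, were compound-treated in the presence of rat liver microsomes and NADPH for 16 h at 37 C.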
Assay [17] can be described thus: p53 small molecule agonists, cell-based qHTS assay: qHTS cell viability counter screen (AID 1963581). Further: nearly all actives have a fitted effect of over 45% in size. Further: potency means the concentration at half of the fitted maximal effect. A digest of the protocol: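 p53RE-bla HCT-116 cells, compounds added 5 h after plating and incubated 16 h at 37 C. Cytotoxicity measured in the same wells as intracellular ATP by CellTiter-Glo luminescence after 30 min at room temperature.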
Assay [18] can be described thus: p53 small molecule agonists, cell-based qHTS assay (AID 1963582; active means well fitted activation curve with a large enough effect in the signal ratio in the repeat runs, not every such curve was filed as active; the % refers to the signal ratio). The method in brief: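 p53RE-bla reporter cells, compounds added in DMSO after 5 h plating, incubated 16 h at 37 C. Beta-lactamase read via 2 h room-temperature LiveBLAzer B/G FRET substrate, fluorescence intensity.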
Assay [19] deals with Beta-2 adrenergic receptor (Homo sapiens) (UniProt P07550). The assay can be described thus: Adrenergic beta2 receptor (ADRB2) small molecule agonists, cell-based qHTS assay (AID 1963593).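 Further: CHO cells stably overexpressing human ADRB2.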 A digest of the protocol: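 CHO cells stably over-expressing ADRB2 were plated overnight at 37C, then dosed with compounds plus a stimulation mix containing 100uM IBMX and 25uM Ro-20-1724 for 0.5hr at room temperature. cAMP was measured by HTRF competition, 1hr.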
Beta-2 adrenergic receptor (Homo sapiens), sequence (P07550 whole entry, looked up): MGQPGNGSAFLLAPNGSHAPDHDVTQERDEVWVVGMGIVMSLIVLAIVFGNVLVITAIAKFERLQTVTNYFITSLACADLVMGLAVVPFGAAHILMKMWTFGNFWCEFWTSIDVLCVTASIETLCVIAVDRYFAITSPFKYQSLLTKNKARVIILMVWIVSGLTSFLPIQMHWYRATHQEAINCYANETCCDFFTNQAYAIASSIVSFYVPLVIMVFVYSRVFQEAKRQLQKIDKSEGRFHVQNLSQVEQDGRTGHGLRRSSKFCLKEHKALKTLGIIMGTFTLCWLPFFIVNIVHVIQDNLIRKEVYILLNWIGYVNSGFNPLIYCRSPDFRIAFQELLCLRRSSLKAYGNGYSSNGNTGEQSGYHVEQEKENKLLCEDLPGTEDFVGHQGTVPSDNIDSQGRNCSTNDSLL

A short description of assay [20]: p53 small molecule agonists, cell-based qHTS assay with rat liver microsomes (AID 1963578). A digest of the protocol: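 p53RE-bla cells were exposed to compounds together with rat liver microsomes (0.5 mg/mL final) and NADPH (0.5 mg/mL final) for 16 h at 37 C, then read by LiveBLAzer beta-lactamase fluorescence after 2 h at room temperature.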

Records with an inconclusive call do not appear. Calls of active or inactive are those of the source. Unless noted, the call rests on the fitted dose curve.

D(2) dopamine receptor (Homo sapiens), sequence (P14416 whole entry, looked up): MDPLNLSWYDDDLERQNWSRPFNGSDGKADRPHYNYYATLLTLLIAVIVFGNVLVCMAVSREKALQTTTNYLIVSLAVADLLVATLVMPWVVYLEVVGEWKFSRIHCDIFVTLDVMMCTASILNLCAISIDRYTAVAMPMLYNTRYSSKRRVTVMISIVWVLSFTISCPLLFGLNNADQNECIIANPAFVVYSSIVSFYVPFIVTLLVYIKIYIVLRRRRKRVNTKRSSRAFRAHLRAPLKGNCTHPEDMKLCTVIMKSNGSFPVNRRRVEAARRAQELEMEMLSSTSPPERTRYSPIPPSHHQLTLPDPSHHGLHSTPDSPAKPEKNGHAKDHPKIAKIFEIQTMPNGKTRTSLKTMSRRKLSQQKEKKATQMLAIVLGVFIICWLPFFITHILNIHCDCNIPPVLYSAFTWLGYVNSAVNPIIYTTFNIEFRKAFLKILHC
5-hydroxytryptamine receptor 2A (Homo sapiens), sequence (P28223 whole entry, looked up): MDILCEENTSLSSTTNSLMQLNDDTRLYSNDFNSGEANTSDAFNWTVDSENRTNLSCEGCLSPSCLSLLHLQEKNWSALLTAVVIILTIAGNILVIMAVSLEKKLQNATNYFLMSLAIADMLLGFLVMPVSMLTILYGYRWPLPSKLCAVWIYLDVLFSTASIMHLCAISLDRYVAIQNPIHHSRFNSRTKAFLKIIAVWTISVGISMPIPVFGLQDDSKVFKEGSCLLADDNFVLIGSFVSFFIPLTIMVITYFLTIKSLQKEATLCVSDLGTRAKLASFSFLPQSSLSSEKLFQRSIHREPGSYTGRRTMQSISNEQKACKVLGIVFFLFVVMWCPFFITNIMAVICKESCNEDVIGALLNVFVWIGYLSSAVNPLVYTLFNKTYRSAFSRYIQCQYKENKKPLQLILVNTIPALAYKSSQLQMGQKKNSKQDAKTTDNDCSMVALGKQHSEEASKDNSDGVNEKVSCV
KiSS-1 receptor (Homo sapiens), sequence (Q969F8 whole entry, looked up): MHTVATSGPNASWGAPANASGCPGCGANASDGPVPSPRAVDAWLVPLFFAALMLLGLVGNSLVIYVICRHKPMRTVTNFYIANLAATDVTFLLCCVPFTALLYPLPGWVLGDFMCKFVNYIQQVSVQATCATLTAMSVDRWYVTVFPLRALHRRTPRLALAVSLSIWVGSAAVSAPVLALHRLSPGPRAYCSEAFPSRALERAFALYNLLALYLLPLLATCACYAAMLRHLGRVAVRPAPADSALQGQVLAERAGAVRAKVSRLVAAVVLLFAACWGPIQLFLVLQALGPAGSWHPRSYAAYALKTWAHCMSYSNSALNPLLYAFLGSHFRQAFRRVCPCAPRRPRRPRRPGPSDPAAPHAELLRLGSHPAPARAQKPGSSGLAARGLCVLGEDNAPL

Regarding `O=S(=O)(O)c1cc(O)c2ccc(Nc3ccccc3)cc2c1`, the Potency entry in assay [1], in [2], in assay [3], in assay [4], in [5] and in [6] was “inactive” throughout. Moreover, the Potency result in assay [7], in assay [8], in assay [9], in assay [10], in [11] and in assay [12] was “inactive” throughout. For the same molecule, the Potency entry in assay [13] and in assay [14] was “inactive” throughout.

Regarding `C[C@H]1c2cccc(O)c2C(O)=C2C(=O)[C@]3(O)C(O)=C(C(N)=O)C(=O)[C@@H](N(C)C)[C@@H]3[C@@H](O)[C@@H]21`, the Potency result in assay [1], in [2], in assay [3], in assay [4], in [15] and in assay [16] was “inactive” throughout. For the same molecule, the Potency result in [17], in assay [18], in assay [6], in assay [7], in assay [8] and in [9] was “inactive” throughout. Moreover, the Potency entry in [12], in assay [19], in assay [13] and in assay [14] was “inactive” throughout.

Take `CC/C=C\CCOC(C)OCC` (stereo unspecified): the Potency entry in [1], in assay [2], in assay [3], in assay [4], in assay [20] and in assay [15] was “inactive” in each case. In addition, the Potency result in assay [17], in assay [18], in [6], in assay [7], in [8] and in assay [9] was “inactive” in each case. Moreover, the Potency entry in assay [10], in assay [11], in assay [12], in assay [13] and in assay [14] was “inactive” throughout.

Turning to `CC1=C(Br)C(=O)C(Br)=C/C1=C(/c1ccccc1S(=O)(=O)O)c1cc(Br)c(O)c(Br)c1C`, in assay [1], the Potency is 18.6 µM (active). In addition, the Potency result in assay [2], in [3], in assay [4], in [5], in assay [17] and in assay [6] was “inactive” in each case. The Potency entry in assay [7], in assay [9], in [10] and in [11] was “inactive” in each case.

Take `O=C(O)CCc1nc(-c2ccccc2)c(-c2ccccc2)o1`: the Potency result in assay [1], in [2], in assay [3], in [4], in assay [5] and in assay [12] was “inactive” throughout. The Potency entry in assay [19], in assay [13] and in assay [14] was “inactive” throughout.

Turning to `Cc1ccccc1C(=O)Nc1ccc(C(=O)N2CCCC(O)c3cc(Cl)ccc32)c(C)c1` (stereo unspecified), the Potency result in assay [1], in assay [2], in [3], in [4], in [15] and in [16] was “inactive” each time. Also, the Potency entry in [17], in [18], in assay [7], in assay [8], in assay [9] and in assay [11] was “inactive” each time. Further, the Potency entry in assay [12] and in [14] was “inactive” throughout.

`CC(=O)NC1(c2cccc(F)c2)CCN(CC[C@@]2(c3ccc(Cl)c(Cl)c3)CN(c3ccccc3)C(=O)CO2)CC1`: the Potency in assay [1] is 48.7 µM (active); in [17] it was 36.5 µM (active). Also, the Potency entry in assay [2], in assay [3], in assay [4], in assay [20], in assay [15] and in assay [16] was “inactive” throughout. For the same molecule, the Potency entry in assay [18], in assay [7], in assay [8], in [9], in assay [13] and in assay [14] was “inactive” each time.

Take `CC(C)NCC(O)COc1cccc2[nH]ccc12` (stereo unspecified): the Potency result in [1], in [2], in [3], in assay [4], in [5] and in [18] was “inactive” throughout. Also, the Potency result in assay [10], in assay [11], in assay [12], in [13] and in assay [14] was “inactive” in each case.

Regarding `CCNC(=O)/C=C/c1cccc(Br)c1`, the Potency result in [1], in assay [2], in [3], in assay [4], in assay [20] and in [15] was “inactive” throughout. Besides, the Potency result in assay [16], in assay [18], in assay [7], in [8], in assay [9] and in [10] was “inactive” in each case. The Potency entry in assay [11], in assay [12], in [19], in [13] and in assay [14] was “inactive” throughout.

As to `O=C1OC(=O)c2cc(Oc3ccc4c(c3)C(=O)OC4=O)ccc21`, the Potency result in assay [1], in assay [2], in assay [3], in assay [4], in assay [20] and in [15] was “inactive” in each case. Moreover, the Potency entry in assay [16], in [17], in [18], in assay [6], in assay [7] and in assay [8] was “inactive” in each case. In addition, the Potency entry in assay [9], in assay [10], in [11], in assay [12], in [13] and in [14] was “inactive” each time.

For the origin of these results see PubChem BioAssay (Tox21).
